GLS inh: inhibitors of human glutaminase (GLS) | 0.21% of 410,000 active | AID 624170 | Potency, µM (titrated, usually from 45.5 µM), without a hit: at the highest dose activity change, negative = inhibition, most hits filed as inhibitors | GLS enzymatic activity, qHTS titration; note: potency is the fitted concentration of half-maximal effect; % is set by controls: 0 for no effect and ±100 for the full control effect
Target sequence (O94925 whole entry, looked up): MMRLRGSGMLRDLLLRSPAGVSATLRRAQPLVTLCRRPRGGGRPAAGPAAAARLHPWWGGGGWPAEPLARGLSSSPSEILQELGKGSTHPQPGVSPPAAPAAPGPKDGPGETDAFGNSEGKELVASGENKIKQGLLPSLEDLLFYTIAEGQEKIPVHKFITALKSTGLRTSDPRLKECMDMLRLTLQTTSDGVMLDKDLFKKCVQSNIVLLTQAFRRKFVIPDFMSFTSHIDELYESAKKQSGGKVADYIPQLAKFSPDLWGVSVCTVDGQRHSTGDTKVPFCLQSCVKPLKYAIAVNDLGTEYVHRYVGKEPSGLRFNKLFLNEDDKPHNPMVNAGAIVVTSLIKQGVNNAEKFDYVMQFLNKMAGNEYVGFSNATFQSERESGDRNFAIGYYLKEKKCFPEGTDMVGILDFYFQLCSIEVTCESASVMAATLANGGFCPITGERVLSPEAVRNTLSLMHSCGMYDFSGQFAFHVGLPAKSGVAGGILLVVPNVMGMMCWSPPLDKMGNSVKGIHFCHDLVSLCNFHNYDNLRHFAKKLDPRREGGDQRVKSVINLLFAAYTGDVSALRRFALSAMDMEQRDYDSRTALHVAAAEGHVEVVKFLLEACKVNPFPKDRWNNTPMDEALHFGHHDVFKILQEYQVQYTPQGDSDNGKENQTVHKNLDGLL
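Read-out is an Amplex red fluorescence increase coupled through glutamate oxidase and HRP, measured before and after 30 min room-temperature incubation. hKGA is in 45 mM KH2PO4 (pH 8.2) with 0.02% Tween-20; glutamine added as 1mM solution.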
PLK1 PBD block: PLK1 (human) polo-box domain binding inhibition | Potency, µM, for inactives: max response, negative = inhibition, most hits filed as inhibitors | 2.8% of 360,000 active | P53350 | Plk1 PBD binding of FITC phosphopeptide, fluorescence polarization | AID 720504; note: potency is the fitted concentration of half-maximal effect; series mostly up to about 57 µM; % is set by controls: 0 for no effect and ±100 for the full control effect; nearly all actives have a fitted effect of over 65% in size
PI4K2A inh: inhibitors of human PI4K2A; Q9BTU6; purified PI4K2A, ADP-Glo luminescence, 1 h; stronger effect = lower value; activity change, negative = inhibition, % at 76.9 µM; 0.13% of 420,000 active; in the data active = activity change below about -50%; inconclusive = mostly about -30% to -49%;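 note: -100% = wells without enzyme as full effect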
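PI4K2A activity was measured by ADP-Glo luminescence: enzyme (4 ug/mL stock) and phosphatidylinositol (1.2 mM stock) in Tris pH 7.5/MgCl2/EGTA/Triton X-100 buffer were reacted with ATP (300 microM stock) for one hour at ambient temperature.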
GCN5L2 inh-1: GCN5L2 (KAT2A) acetyltransferase inhibition | Q92830 | GCN5L2 HAT assay, ThioGlo1 CoA-SH fluorescence | Potency, µM (doses to about 58.9 µM), inactives show at the highest dose activity change, negative = inhibition, usual class: inhibitors | 0.21% of 390,000 active | AID 504327; note: potency is the fitted concentration of half-maximal effect; % is set by controls: 0 for no effect and ±100 for the full control effect
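ThioGlo1-coupled HAT assay: 20nM GCN5L2, 70uM acetyl-CoA, 75uM H3(1-25) peptide, pH 7.5. Fluorescence read at 340/540nm at start and after 20 min at room temperature.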
VDR inh: inhibitors of human vitamin D receptor. Potency, µM, without a hit: max response, negative = inhibition, most hits filed as inhibitors. P11473. 0.93% of 400,000 active. VDR-SRC2-3 peptide fluorescence polarization, 2 h; note: potency is the fitted concentration of half-maximal effect; % is set by controls: 0 for no effect and ±100 for the full control effect
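Fluorescence polarization assay of small-molecule disruption of VDR binding to coregulator peptide SRC2-3. Compounds and controls pin-transferred, then read after 2 h incubation at ambient room temperature.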
GCN5L2 inh-2: human KAT2A HAT inhibition, hit confirmation. shares compounds with GCN5L2 inh-1. 70% of 140 active. AID 588347. Potency, µM, most hits filed as inhibitors. GCN5L2 HAT, ThioGlo1 CoA fluorescence, 20 min
* = called active by the depositor; ? = inconclusive; / = no result shown; ! = repeats disagree. The list is not random: actives were taken first. Their share in the collection is about 3.1%. Unless noted, calls come from the whole dose curve; as a rule, active = well fitted curve in the direction sought with a large enough effect; inconclusive = small, poorly fitted or top-dose-only effect, or another doubt; inactive = no such curve, though single readings can be large; an effect the other way counts as inactive or inconclusive.

SMILES	GLS inh	PLK1 PBD block	PI4K2A inh	GCN5L2 inh-1	VDR inh	GCN5L2 inh-2
CC1=NOC(=O)/C1=C\c1ccc(-c2ccc(Cl)c(C(=O)O)c2)o1	-5.8%	2.12µM*	-22.7	31.6µM*	?	12.9*
CCOC(=O)c1c(NC(=O)c2ccccc2C(=O)O)sc2c1CCCC2	-7.6%	-18.1%	1.4	-1.9%	-2.6%	/
CN(c1ccccc1)c1ccc(/C=C(\CCC(=O)O)c2nc3ccccc3s2)cc1[N+](=O)[O-]	-5.3%	23.8µM*	-1.4	?	-12.9%	20.4*
Cn1c(SCC(=O)NC2CC2)nnc1-c1cccs1	3.3%	0.1%	3.3	-5.7%	-7.1%	/
CCOC(=O)Cc1csc(NC(=O)CSc2nnnn2-c2ccc(C)c(C)c2)n1	-11.1%	-5.7%	4.7	?	-1.3%	?
O=C(O)CCN1C(=O)/C(=C/c2ccc(F)cc2F)SC1=S	/	/	-1.4	/	/	/
CCCCCN1CCCCC(NC(=O)c2ccc3ccccc3c2)C1=O (centres undefined)	/	/	4.1	/	/	/
CN(C)/C=C1\C=C2C(=O)c3ccccc3N2C1=O	-10.6%	461.5%	-8.2	17.8µM*	4.1%	36.3*
Cc1cc(O)c2c(c1O)C(=O)c1c(O)cc(C)c(O)c1C2=O	/	/	/	2.1%	?	/
COc1ccc(OC)c(C(=O)CSc2nnc(SCc3cccc4ccccc34)s2)c1	/	/	-4.4	/	/	/
Cc1ccc([C@H]2C(C(=O)O)=CC[C@@H](c3ccc(Cl)cc3)N2S(=O)(=O)c2ccc(C)cc2)cc1	22.3%	?	1.0	14.1µM*	-9.2%	?
Cn1c(SCC(=O)c2ccc(-c3ccccc3)cc2)nnc1-c1ccco1	-0.6%	-4.3%	-8.6	28.2µM*	8.2%	?
CC(=O)Nc1ccc(CCc2nc3ccccc3[nH]2)cc1	-5.9%	-6.8%	-1.7	-2.5%	-6.5%	/
CCC(C)Sc1ccc(-c2nc3ccc(C)cn3c2NC2CCCCC2)cc1 (centres undefined)	-2.7%	-2.4%	-7.4	20µM*	-29.2%	?
Cc1cc(NS(=O)(=O)C2CCN(C(=O)Cc3ccc(Cl)c(Cl)c3)CC2)no1	/	/	5.4	/	/	/
CC1CCN(C(=S)c2ccc3c(c2)OCO3)CC1	-0.3%	-5.3%	-3.2	-9.2%	7.6%	/
O=C(C1=NN(c2ccccc2)C2C(=O)N(c3ccccc3Cl)C(=O)C12)c1ccccc1 (centres undefined)	-15.3%	-18.7%	2.9	?	-8.7%	?
COC(=O)c1ccccc1NC(=O)c1ccc(CN2CC(=O)N3CCCCC3C2=O)cc1 (centres undefined)	-0.4%	/	-0.4	-3.0%	9.6%	/
O=C1[C@@H](C2CCCCC2)[C@@H]2c3ccccc3C=NN2[C@@H]2c3ccccc3C=NN12	/	/	2.2	/	/	/
NC(=O)CCCc1nc(-c2ccccc2Cl)no1	2.8%	0.1%	20.9	-10.9%	1.5%	/
CCOC(=O)CN1CCCC1=O	/	/	3.5	/	/	/
CC1=NOC(=O)/C1=C\c1ccc(-c2cccc(Cl)c2)o1	-24.5%	0.532µM*	-8.9	?	?	?
O=c1c2ccccc2sn1-c1cc(S(=O)(=O)N2CCOCC2)ccc1N1CCCC1	?	2.99µM*	-7.1	8.91µM*	?	5.76*
O=S(=O)(CC1NCc2ccccc21)NCCc1ccccc1 (centres undefined)	/	/	-3.2	/	/	/
COc1cc(/C=C(/C#N)c2nc3ccccc3[nH]2)ccc1OCC(=O)Nc1ccccc1C(C)C	12.3%	-4.7%	-3.0	?	0.3%	?
SMILES	GLS inh	PLK1 PBD block	PI4K2A inh	GCN5L2 inh-1	VDR inh	GCN5L2 inh-2
COc1ccc(CCn2c(O)cc3nn(-c4nc5ccccc5s4)c(=O)c-3c2C)cc1	0.0%	-24.6%	-26.5	25.1µM*	-5.0%	?
O=c1c2ccccc2sn1-c1cc(S(=O)(=O)N2CCOCC2)ccc1N1CCOCC1	?	0.844µM*	-0.6	1.58µM*	17.8µM*!	4.08*
Cc1ccc(S(=O)(=O)N2[C@@H](c3ccc(Br)cc3)C(C(=O)O)=CC[C@H]2c2ccc(Cl)c(Cl)c2)cc1	3.5%	23.8µM*	-0.9	28.2µM*	?	12.9*
O=C(OCCN1C(=O)c2cccc3c(N4CCOCC4)ccc(c23)C1=O)c1cccc(Cl)c1	-4.5%	21.2µM*	-2.5	?	9.5%	?
CCSS(=O)(=O)c1cccc2cccnc12	10µM*	2.67µM*	-11.7	3.16µM*	15.8µM*	3.63*
O=C(CSc1nc2ccccc2s1)Nc1cc(C(=O)O)cc(C(=O)O)c1	-2.7%	?	-21.8	20µM*	-15.6%	?
O=c1[nH]c(-c2ccc(F)cc2)nc2c1sc(=S)n2-c1ccccc1	?	?	-4.6	-21.7%	6.2%	/
CSc1ccccc1C(=O)Nc1ncn[nH]1	1.5%	-21.7%	0.1	35.5µM*	-15.2%	32.4*
CN(C)c1ccc(-c2nc3ncc(Cl)cc3[nH]2)cc1	/	/	-2.9	/	/	/
O=C(CN1CCc2onc(-c3cccc(-n4cc(CO)nn4)c3)c2C1=O)N1CCOCC1	/	/	-0.9	/	/	/
COC(=O)C[C@@H]1CC[C@@H]2[C@H](COc3ccc(NC(=O)c4ccc(F)c(F)c4)cc3C(=O)N2C)O1	/	/	-3.4	/	/	/
CC[n+]1c(/C=C/Nc2ccccc2)sc2ccccc21	22.2%	-13.9%	-4.1	-5.2%	20.8%	/
COC(=O)Nc1ccc([N+](=O)[O-])cc1OC	3.7%	-2.0%	-4.7	-1.5%	11.3%	/
CC(C)c1ccc(S(=O)(=O)/N=C2\C=C(NS(=O)(=O)c3ccccc3)C(=O)c3ccccc32)cc1	-9.3%	23.8µM*	-15.1	22.4µM*	79.4µM*	9.13*
O=C(O)c1cccc(N/N=C/C2=C(Cl)c3cc(Cl)ccc3SC2)c1	13.5%	21.2µM*	2.2	28.2µM*	-11.8%	14.5*
CCCNC(=O)c1ccc2c(=O)c(O)c(-c3ccsc3)[nH]c2c1	16.8%	-5.9%	-0.5	31.6µM*	-21.0%	16.2*
CC(=O)c1ccc(N2CCN(C(=O)Nc3ccc(Cl)cc3)CC2)cc1	1.3%	-3.4%	-3.0	-8.5%	2.7%	/
COC(=O)c1ccc2cc(OC)c(OC)cc2c1	2.9%	-11.6%	-2.3	/	/	/
CC(=O)c1ccc(-c2nc3ccccc3n2C)o1	2.0%	-6.6%	-25.7	?	7.2%	18.2*

Source: PubChem (National Center for Advancing Translational Sciences (NCATS))
